Screens from PubChem.
A selection: hits, their analogues and other compounds. The true share with any hit is near 3.5%.
TEAD-YAP inh: TEAD-YAP interaction inhibition, primary screen, TEAD-YAP interaction inhibitor project, luminescence, HEK-TIYL cells; TEAD-Gal4/YAP UAS-luciferase luminescence; inhibition, % at 9.12 µM; hit rate 1.4% among 640,000; in the data active = inhibition above about 32%
GPR151 ag: activators of human GPR151, primary screen, cell-based, PathHunter beta-arrestin, luminescence; G-protein coupled receptor 151 (Homo sapiens), Q8TDV0; PathHunter beta-arrestin GPR151 cells; activation, % at 11.2 µM; hit rate 1% among 650,000; AID 1508602, 2020; in the data active = activation above about 4.9%
MITF inh: MITF inhibitors, primary screen, biochemical, AlphaScreen, human; AlphaScreen MITF homodimerization, bead proximity signal; inhibition, % at 2.6 µM; hit rate 0.91% among 650,000; AID 1259374, 2018; in the data active = inhibition above about 50%
FBW7 act: FBW7 E3 ligase activators, primary screen, biochemical, AlphaScreen, human; F-box/WD repeat-containing protein 7 (Homo sapiens), Q969H0; AlphaScreen FBW7–phospho-cyclin E peptide binding, activator screen; normalized activity (activation), % at 26.1 µM; hit rate 0.13% among 650,000; AID 1259310, 2017; in the data active = normalized activity above about 1.9%;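 note: purified mutant Fbw7 with reduced substrate affinity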
Target sequence (Q969H0 whole entry, looked up): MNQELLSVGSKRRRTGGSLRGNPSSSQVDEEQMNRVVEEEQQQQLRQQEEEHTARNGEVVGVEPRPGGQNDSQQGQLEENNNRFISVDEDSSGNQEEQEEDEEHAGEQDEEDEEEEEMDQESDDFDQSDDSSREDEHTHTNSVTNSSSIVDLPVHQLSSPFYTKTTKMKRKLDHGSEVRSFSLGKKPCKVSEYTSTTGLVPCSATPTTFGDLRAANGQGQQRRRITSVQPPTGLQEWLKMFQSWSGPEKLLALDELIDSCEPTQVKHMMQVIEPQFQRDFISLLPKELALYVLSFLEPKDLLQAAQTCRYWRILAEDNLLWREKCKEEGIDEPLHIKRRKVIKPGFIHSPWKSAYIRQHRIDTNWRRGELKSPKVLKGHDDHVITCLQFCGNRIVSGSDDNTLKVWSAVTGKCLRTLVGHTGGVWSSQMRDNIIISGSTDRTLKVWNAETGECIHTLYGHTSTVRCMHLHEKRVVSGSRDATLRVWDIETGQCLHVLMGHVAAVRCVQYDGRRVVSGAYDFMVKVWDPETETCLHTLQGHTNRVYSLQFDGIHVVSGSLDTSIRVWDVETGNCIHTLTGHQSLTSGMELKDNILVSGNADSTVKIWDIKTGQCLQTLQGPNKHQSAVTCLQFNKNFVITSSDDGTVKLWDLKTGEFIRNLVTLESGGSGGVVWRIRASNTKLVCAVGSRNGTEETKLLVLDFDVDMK
GPR151 conf act: GPR151 activators, triplicate retest, confirmation, cell-based, PathHunter beta-arrestin, luminescence. shares compounds with GPR151 ag. activation, % at 11.2 µM. 6,700 tested, under 10 active. GPR151 PathHunter beta-arrestin cells, 90 min; % of EA-reagent control over plate median;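 active = mean percent activation across replicates above the confirmation screen cutoff of 4.91%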
GPR119 ag: GPR119 activators in beta-arrestin cells, counter-screen for GPR151 activator project, cell-based, PathHunter beta-arrestin, luminescence, triplicate | shares compounds with GPR151 ag | 90 min; 0 = compound-well median, 100 = enzyme-acceptor control | activation, % at 11.2 µM | hit rate 0.3% among 6,700 | AID 1508611, 2020;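 active = mean percent activation in the counterscreen above 29.09%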;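 note: counterscreen on off-target GPR119 to flag nonselective hits from the GPR151 activator screen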
Large screens that a line does not name were inactive (follow-up assays come after a bar, where shown); ! = not active in a repeat.

Cc1ccc(CNC(=O)CCNS(=O)(=O)c2ccc3[nH]c(=O)ccc3c2)cc1	none
O=C(NCc1cccs1)NC1CC(=O)N(c2ccccc2)C1 (stereo not drawn)	none
COc1ccc(/C=C/CN2CCN(CC(C)C)C(CCO)C2)cc1 (stereo not drawn)	none
O=C1CCCN1CCn1cnc2c(Nc3ccc4c(c3)OCO4)nc(N3CCN(Cc4ccc5c(c4)OCO5)CC3)nc21	GPR151 ag 5.1 | GPR151 conf act inactive | GPR119 ag inactive
Cc1noc(C)c1S(=O)(=O)N1CCc2nc(-c3ccccc3)c3c(c2C1)CO[C@@H](C)C3	none (no result: TEAD-YAP inh)
Cc1c(C(=O)Nc2cccc(C(F)(F)F)c2)sc2ncn(CC(=O)N3CCCCC3)c(=O)c12	none
COc1ccc(/C=N\OCC(=O)Nc2sc3c(c2C#N)CCCC3)cc1	none
Cc1cccc2sc(N(Cc3ccccn3)C(=O)CCOc3ccccc3)nc12	GPR151 ag 5.8 | GPR151 conf act inactive | GPR119 ag inactive
CCCCC(C(=O)OC)N1C(=O)c2cc(Cl)c(Cl)cc2C1=O (stereo not drawn)	GPR151 ag 7.6 | GPR151 conf act inactive | GPR119 ag inactive
COc1cc([N+](=O)[O-])ccc1N/C=C/C(=O)c1ccc(Cl)cc1	none
O=C1N=C(N2CCCC2C(=O)O)S/C1=C\c1ccco1 (stereo not drawn)	GPR151 ag 11 | GPR151 conf act inactive | GPR119 ag inactive
O=C(CSc1n[nH]c(-c2ccncc2)n1)c1ccc(Cl)cc1	GPR151 ag 5.0 | GPR151 conf act inactive | GPR119 ag inactive
CCC(c1nnnn1Cc1cccs1)N1CCN(C(=O)c2ccco2)CC1 (stereo not drawn)	none
CCC(Oc1ccccc1)c1nnc(NC(=O)Cc2ccccc2)s1 (stereo not drawn)	GPR151 ag 27.9 | GPR151 conf act inactive | GPR119 ag inactive
NS(=O)(=O)c1ccc(CCNC(=O)CSc2nc3ccsc3c(=O)n2CC(=O)O)cc1	none
CCOC(=O)c1cccc2c3c([nH]c12)C(C(=O)OCC)CCC3 (stereo not drawn)	GPR151 ag 5.0 | GPR151 conf act inactive | GPR119 ag inactive
CCOc1ccc(S(=O)(=O)NCC(c2ccco2)S(=O)(=O)c2ccc(C)cc2)cc1 (stereo not drawn)	GPR151 ag 8.4 | GPR151 conf act inactive | GPR119 ag inactive
COc1cccc(OC)c1OCC(O)CN1CCN(c2ccccc2)CC1 (stereo not drawn)	GPR151 ag 6.3 | GPR151 conf act inactive | GPR119 ag inactive
CC1=C(C#N)C(=O)N(CC(C)O)C(=O)/C1=C/c1ccc(-c2ccc(Br)cc2)o1 (stereo not drawn)	none
COc1cc(CN2CCCC2)cc(OC)c1OC	none
C(=C\c1nnc2c3ccccc3ncn12)/c1ccccc1	none
N#C/C(=C(/O)COc1ccc([N+](=O)[O-])cc1)c1nnc2n1CCCCC2	GPR151 ag 5.8 | GPR151 conf act inactive | GPR119 ag inactive
CCOc1ccc(-n2c(-c3ccccc3)n[nH]c2=S)cc1	none
CC1=NN(c2ccccc2Cl)C(=O)C1	none
CC1=CC(C)(C)N2C(=O)C(=O)c3cc(OS(=O)(=O)c4ccc(C)cc4)cc1c32	none
CCCCOc1ccc(-c2cc(C(=O)OC)c3ccccc3n2)cc1	GPR151 ag 7.5 | GPR151 conf act inactive | GPR119 ag inactive
O=C(CCl)Nc1ccc(N2CCCCC2)cc1	none
N#C/C(=C\c1ccc(O)cc1O)c1nc2ccccc2[nH]1	none
CCN(CC)S(=O)(=O)c1ccc(OCc2ccccc2C#N)c([N+](=O)[O-])c1	GPR151 ag 5.0 | GPR151 conf act inactive | GPR119 ag inactive
Cc1cccc(C)c1NC(=O)c1cc2ccccc2oc1=O	GPR151 ag 6.0 | GPR151 conf act inactive | GPR119 ag inactive
N#Cc1c(NC(=O)COC(=O)c2cccs2)sc2c1CCC2	none
O=C1c2ccccc2NC2(C(=O)N(Cc3cccc4ccccc34)c3ccccc32)N1c1ccccc1 (stereo not drawn)	GPR151 ag 7.0 | GPR151 conf act inactive | GPR119 ag inactive
Cc1ccnc(NC(c2cccc(O)c2)c2ccc3ccc(C)nc3c2O)c1 (stereo not drawn)	none
CCN1CCN(CCCN2C(=O)C3C(C(=O)Nc4ccc(Oc5ccccc5)cc4)C4C=CC3(O4)C2C(=O)NC2CCCCC2)CC1 (stereo not drawn)	none
NC(=O)C1(N2CCCCC2)CCN(C(=O)Nc2ccc(F)cc2F)CC1	GPR151 ag 5.9 | GPR151 conf act inactive | GPR119 ag inactive
CC(=O)c1cccc(NC(=O)N2CCCC2C(=O)Nc2cccc(C)c2)c1 (stereo not drawn)	GPR151 ag 14.5 | GPR151 conf act inactive | GPR119 ag inactive
Cc1cc(-c2nnc(NC(=O)c3ccc4c(c3)CCCC4)o2)nn1C	none
CCC(=O)Nc1ccc(NC(=O)CSc2nc3c(c(=O)n(C)c(=O)n3C)n2C)cc1	GPR151 ag 15.0 | GPR151 conf act inactive | GPR119 ag inactive
Cc1cnc(-c2c(C)noc2C)nc1NCCc1ccc(O)cc1	none
O=C(CNC(=O)c1cc(N2CCOCC2)ccn1)Nc1ccc(F)c(F)c1F	GPR151 ag 5.0 | GPR151 conf act inactive | GPR119 ag inactive
COC(=O)C1=C(C(=O)OC)[C@@H]2N(Cc3ccccc3)c3ccccc3[C@@]23C[C@@H](CO)N=C3N1	GPR151 ag 6.8 (no result: TEAD-YAP inh) | GPR151 conf act inactive | GPR119 ag inactive
CCc1nn(C(CC)C(=O)NC2CCCC2)c(=O)c2cc3occc3n12 (stereo not drawn)	none
Cc1c(Cl)cccc1NC(=O)CSCC(=O)Nc1ccc(Br)cc1	GPR151 ag 6.4 | GPR151 conf act inactive | GPR119 ag inactive
O=C(O)CC1NC(=O)c2ccc(Br)cc21 (stereo not drawn)	GPR151 ag 18.0 | GPR151 conf act inactive | GPR119 ag inactive
CCCCC(Sc1nc2ccccc2c2nc(-c3ccccc3OC)nn12)C(=O)OCC (stereo not drawn)	GPR151 ag 5.4 | GPR151 conf act inactive | GPR119 ag inactive
COCCNC(=O)C1C2C=CC3(CN(Cc4ccc(C)cc4)C(=O)C13)O2 (stereo not drawn)	GPR151 ag 14 | GPR151 conf act inactive | GPR119 ag inactive
O=C(N/N=C/c1ccncc1)c1cc(-c2ccc(Br)cc2)n[nH]1	GPR151 ag 5.8 | GPR151 conf act inactive | GPR119 ag inactive
CC(C)C[C@@H]1NC(=O)[C@@H]2C[C@H](NC(=O)Nc3ccccc3C(F)(F)F)CN2C1=O	none
CN(C)S(=O)(=O)c1cc([N+](=O)[O-])ccc1N/N=C/c1ccccc1	none
CCOc1ccc(NS(=O)(=O)c2ccc(OC)c(Cl)c2)cc1	none
COc1ccc(CCNC(=O)C(=O)NCCCN2CCOCC2)cc1	none
CC(C)Oc1ccc(CNC(=O)Cn2c(=O)oc3ccccc32)cc1	GPR151 ag 5.3 | GPR151 conf act inactive | GPR119 ag inactive
Fc1ccccc1Nc1nc(N2CCOCC2)c2ccccc2n1	none
O=C(Nc1ccc2[nH]ncc2c1)[C@@H]1CCCN1C(=O)C(O)c1ccc(Cl)cc1 (stereo partly drawn)	GPR151 ag 5.2! | GPR151 conf act inactive | GPR119 ag inactive
CC(C)c1nc2ccccc2n1C(C)C	none
